From PubChem BioAssay AID651947 (Broad Institute, 2012)
Results with a measured potency or affinity are listed apart. Results filed as inconclusive are left out. Active and inactive are the calls of the source.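 Rule for the calls: active = luminescence drop in HepG2 cells whose fitted half-effect dose is at most twice the top valid dose; inconclusive = flat curve with 30 to 70% signal loss, or unreliable fit; inactive = the rest.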

Assay: HepG2 hepatoma cell viability loss – plate reader, dry powder, cytotoxicity control, dose response (AID 651947)
Conditions: ATP luminescence (CellTiter-Glo), 48 h, hits give low values; at 26 µM unless noted

For `c1ccc(-c2nnc(SCCC3OCCCO3)o2)cc1`, which max activity is on record?
Its max activity is 12.9% [at 0.8 µM] (inactive).

Which max activity does the source give for `c1ccc(-c2nnc(SCc3cscn3)o2)cc1` here?
The max activity was -61.2% [at 12 µM] (inactive).

Which max activity does the source give for `c1ccc(Cn2cc(CSc3nnc(C4CCC4)o3)nn2)cc1` here?
The max activity was -18.3% [at 0.38 µM] (inactive).

With `Brc1cccc(-c2nnc(SCc3ccccn3)o2)c1` as the compound, how does the max activity read?
The max activity was -18% [at 1.6 µM] (inactive).

Which max activity does the source give for `COCCOCCSc1nnc(-c2ccccc2)o1` here?
Its max activity is -8.39% [at 1.6 µM] (inactive).

With `FC(F)(F)Oc1cccc(CSc2nnc(-c3ccccc3)o2)c1` as the compound, how does the max activity read?
Its max activity is 19.6% [at 0.38 µM] (inactive).

For `c1ccc(-c2nnc(SCCN3CCOCC3)o2)cc1`, which max activity is on record?
The max activity was -7.63% [at 0.38 µM] (inactive).

For `c1ccc(CSc2nnc(-c3ccccn3)o2)cc1`, which max activity is on record?
Its max activity is -20.9% [at 1.6 µM] (inactive).

Which max activity does the source give for `Fc1ccc(CSc2nnc(-c3ccc(Cl)cc3)o2)cc1` here?
The max activity was -47.5% [at 12 µM] (inactive).

With `Clc1cccc(-c2nnc(SCc3ccccc3)o2)c1` as the compound, how does the max activity read?
The max activity was -48.3% [at 3 µM] (inactive).

For `c1ccc(-c2nnc(SCc3ccncc3)o2)cc1`, which max activity is on record?
Its max activity is -21.6% [at 0.38 µM] (inactive).

Which max activity does the source give for `COc1ccc(CSc2nnc(-c3ccc(Cl)cc3)o2)nc1` here?
The max activity was 20.3% [at 0.8 µM] (inactive).

For `COc1ccccc1CSc1nnc(-c2ccccc2)o1`, which max activity is on record?
Its max activity is -56.1% [at 6 µM] (inactive).

Which max activity does the source give for `COc1ccccc1-c1nnc(SCc2ccccc2)o1` here?
Its max activity is -18.4% [at 0.195 µM] (inactive).

For `c1ccc(CNc2nnc(-c3ccccc3)o2)cc1`, which max activity is on record?
The max activity was 25.5% [at 0.195 µM] (inactive).

Which max activity does the source give for `CS(=O)(=O)c1ccc(-c2nnc(SCc3ccccc3)o2)cc1` here?
The max activity was -40.3% (inactive).

Which max activity does the source give for `c1ccc(-c2nnc(SCCN3CCN(c4ccccc4)CC3)o2)cc1` here?
Its max activity is -48.3% [at 12 µM] (inactive).

Which max activity does the source give for `Cc1ccc(-c2nnc(SCc3ccccc3)o2)cc1` here?
Its max activity is 15.2% [at 3 µM] (inactive).

With `CN(C)CCSc1nnc(-c2ccccc2)o1` as the compound, how does the max activity read?
Its max activity is -18.8% [at 0.195 µM] (inactive).

With `Cc1nnc(SCc2ccccc2)o1` as the compound, how does the max activity read?
The max activity was -55.2% [at 0.195 µM] (inactive).

With `c1ccc(-c2nnc(SCCN3CCCC3)o2)cc1` as the compound, how does the max activity read?
Its max activity is -61.1% [at 0.8 µM] (inactive).

For `CC(C)c1nnc(SCc2ccccc2)o1`, which max activity is on record?
The max activity was 28.6% [at 0.38 µM] (inactive).

Which max activity does the source give for `c1ccc(CSc2nnc(-c3cccnc3)o2)cc1` here?
Its max activity is -26.9% [at 0.8 µM] (inactive).

Which max activity does the source give for `Clc1ccccc1CSc1nnc(-c2ccccc2)o1` here?
The max activity was 17.5% [at 0.195 µM] (inactive).

For `c1ccc(CCc2nnc(SCc3ccccc3)o2)cc1`, which max activity is on record?
Its max activity is 22.3% [at 3 µM] (inactive).

For `Clc1cccc(CSc2nnc(-c3ccccc3)o2)c1`, which max activity is on record?
The max activity was -32.2% [at 0.195 µM] (inactive).

Which max activity does the source give for `O=S(Cc1cn(-c2ccccc2)nn1)c1nnc(-c2ccc(Cl)cc2)o1` (stereo not given) here?
The max activity was -41.8% [at 12 µM] (inactive).

With `COc1cccc(CSc2nnc(-c3ccccc3)o2)c1` as the compound, how does the max activity read?
Its max activity is 25.7% (inactive).

Which max activity does the source give for `c1ccc(-n2cc(CSc3nnc(C4CCC4)o3)nn2)cc1` here?
Its max activity is -30.4% [at 12 µM] (inactive).

For `Clc1ccc(-c2nnc(SCc3cn(-c4ccccc4)nn3)o2)cc1`, which max activity is on record?
The max activity was -13% [at 3 µM] (inactive).

With `Cc1cccc(CSc2nnc(-c3ccc(Cl)cc3)o2)n1` as the compound, how does the max activity read?
Its max activity is 26% [at 0.38 µM] (inactive).

With `c1ccc(COc2nnc(-c3ccccc3)o2)cc1` as the compound, how does the max activity read?
Its max activity is -50.7% [at 1.6 µM] (inactive).

For `FC(F)(F)c1ccccc1-c1nnc(SCc2ccccc2)o1`, which max activity is on record?
The max activity was 15.6% [at 1.6 µM] (inactive).

Which max activity does the source give for `CS(=O)(=O)c1ccccc1-c1nnc(SCc2ccccc2)o1` here?
Its max activity is 22.6% [at 3 µM] (inactive).

With `Cc1cccc(-c2nnc(SCc3ccccc3)o2)c1` as the compound, how does the max activity read?
Its max activity is -20.2% [at 0.38 µM] (inactive).
